Results filed as inconclusive are left out. Active and inactive are the calls of the source. Unless noted, the call rests on the fitted dose curve; in most records, active means well fitted curve in the direction sought with a large enough effect in the repeat runs; inconclusive means weak or mixed curves; inactive means no such curve, though single readings can be large; an effect the other way counts as inactive or inconclusive.
Assays:
[1] = qHTS assay for small molecule agonists of the p53 signaling pathway (AID 651631; calls by dose curve; further: nearly all actives have a fitted effect of over 15% in size)
In short: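 HCT-116 cells carrying a stable p53 response element–beta-lactamase reporter were plated, rested 5 h at 37 °C, then exposed to compound in DMSO for 16 h at 37 °C; reporter activity was read as FRET substrate fluorescence after 2 h at room temperature.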

[2] = qHTS assay for small molecules that induce genotoxicity in human embryonic kidney cells expressing luciferase-tagged ATAD5 (AID 651632); further: nearly all actives have a fitted effect of over 15% in size
In short: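 DMSO vehicle served as the control. HEK293T reporter cells, 16 hr at 37C, then 30 min Amplite at room temperature; ATAD5 induction is measured as luciferase activity.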

[3] = qHTS assay for small molecule agonists of the p53 signaling pathway - cell viability (AID 651633; calls by dose curve; further: series mostly up to about 83 µM; nearly all actives have a fitted effect of over 30% in size)
In short: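 Viability counter-read: CellTiter-Glo luminescence (30 min, room temperature) in the same p53RE-bla plates. These plates had been exposed to compounds for 16 h at 37 C.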

[4] = qHTS assay for small molecules that induce genotoxicity in human embryonic kidney cells expressing luciferase-tagged ATAD5 - cell viability (AID 651634; calls by dose curve; further: nearly all actives have a fitted effect of over 25% in size)
In short: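 Here HEK293T cells with the ATAD5 luciferase reporter are incubated with test compounds for 15.5 hr, and cytotoxicity is then gauged by measuring protease activity in live cells using fluorescence.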

[5] = qHTS assay to test for compound auto fluorescence at 590 nm (red) in HepG2 cells (AID 720674)
In short: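 We screened compounds on adherent HepG2 cells, incubating them for an hour at 37 C in 5% CO2 before reading emission at 590 nm under 540 nm excitation; values reflect equivalence to Rose Bengal sodium fluorescence.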

[6] = qHTS assay to test for compound auto fluorescence at 535 nm (green) in HepG2 cells (AID 720675)
[7] = qHTS assay to test for compound auto fluorescence at 460 nm (blue) in HEK293 cells (AID 720678)
In short: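 After cell attachment (4-5 hr, 37C), compounds were pinned onto HEK293 monolayers in 10% dialyzed FBS medium. The blue channel (405/460 nm) was read following overnight culture. Equivalency was calculated against triamterene.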

[8] = qHTS assay to test for compound auto fluorescence at 590 nm (red) in HEK293 cells (AID 720679)
In short: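 Plates of HEK293 cells (10% dialyzed FBS) are treated with 23 nL compound or DMSO vehicle after a 4-5 hr attachment period, incubated overnight at 37C, and read for red fluorescence at 540/590nm.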

[9] = qHTS assay to test for compound auto fluorescence at 535 nm (green) in HEK293 cells (AID 720680)
[10] = qHTS assay to test for compound auto fluorescence at 460 nm (blue) in HEK293 cell free culture (AID 720681)
In short: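 Blue fluorescence (Ex 405/Em 460 nm, triamterene-equivalent) was read immediately after pin transfer of compound or DMSO into medium (DMEM, 10% FBS) without cells.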

[11] = qHTS assay to test for compound auto fluorescence at 535 nm (green) in HEK293 cell free culture (AID 720682)
In short: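 Read-out: 485/535 nm fluorescence intensity, calibrated against fluorescein. Medium only (DMEM + 10% FBS, no cells); test compound or DMSO vehicle added by pintool before plate reading.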

[12] = qHTS assay to test for compound auto fluorescence at 590 nm (red) in HEK293 cell free culture (AID 720683)
In short: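 Red-channel autofluorescence of compounds in culture medium (DMEM, 10% FBS), no cells, measured at 540/590 nm. Rose Bengal sodium is the reference fluorophore for equivalence.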

[13] = qHTS assay to test for compound auto fluorescence at 590 nm (red) in HepG2 cell free culture (AID 720684)
In short: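 No cells present: MEM + 10% FBS only. Compound pinned in, red label read (540/590 nm). Activity = fluorescence equivalent to Rose Bengal sodium.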

[14] = qHTS assay to test for compound auto fluorescence at 460 nm (blue) in HepG2 cell free culture (AID 720685)
In short: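 Cell-free plates of MEM plus 10% FBS received 23 nL compound or DMSO vehicle; blue-channel (405/460 nm) intensity scored against triamterene as reference fluorophore.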

[15] = qHTS assay to test for compound auto fluorescence at 535 nm (green) in HepG2 cell free culture (AID 720686)
[16] = qHTS assay to test for compound auto fluorescence at 460 nm (blue) in HepG2 cells (AID 720687)
In short: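 Blue-channel autofluorescence (Ex/Em 405/460 nm, triamterene-equivalent) was measured after 1 hr compound exposure at 37 C, 5% CO2. Cells were HepG2, plated overnight at 37 C in MEM plus 10% FBS.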

[17] = qHTS assay for small molecule disruptors of the mitochondrial membrane potential - cell viability (AID 720634; calls by dose curve;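 further: human HepG2 liver cancer cells; series mostly up to about 83 µM; nearly all actives have a fitted effect of over 20% in size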)
In short: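 Viability of HepG2 cells is scored from ATP content by luminescence; cells are exposed to compound for 1 hr at 37 C and 5% CO2, then dosed with m-MPI dye before the CellTiter-Glo reagent.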

[18] = target: Glucocorticoid receptor (Homo sapiens) (UniProt P04150); assay: qHTS assay to identify small molecule agonists of the glucocorticoid receptor (GR) signaling pathway (AID 720691; active means well fitted activation curve with a large enough effect in the signal ratio in the repeat runs, not every such curve was filed as active; the % refers to the signal ratio)
In short: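 Compounds in DMSO, alongside positive controls, were added to GR-bla HeLa reporter cells and incubated 18 h at 37 C; GRE-driven beta-lactamase was detected by fluorescence after 2 h with FRET substrate at room temperature.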

[19] = target: Glucocorticoid receptor (Homo sapiens) (UniProt P04150); assay: qHTS assay to identify small molecule antagonists of the glucocorticoid receptor (GR) signaling pathway (AID 720692; active means well fitted inhibition curve with a large enough effect in the signal ratio in the repeat runs, not every such curve was filed as active; the % refers to the signal ratio)
In short: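 In a 1536-well cell format, compounds were added 4 h after seeding GR-bla HeLa cells, together with dexamethasone at 5 nM final; reporter activity was measured by FRET-substrate fluorescence following 18 h at 37 C.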

[20] = qHTS assay for small molecule disruptors of the mitochondrial membrane potential (AID 720635)
In short: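 Mitochondrial membrane potential tracked with Mito-MPS dye, red aggregates (ex 540/em 590 nm) against green monomers (ex 490/em 535 nm). Compound treatment 1 hr at 37C, dye 30 min in HepG2.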

Measured: Potency

Glucocorticoid receptor (Homo sapiens), sequence (P04150 whole entry, looked up): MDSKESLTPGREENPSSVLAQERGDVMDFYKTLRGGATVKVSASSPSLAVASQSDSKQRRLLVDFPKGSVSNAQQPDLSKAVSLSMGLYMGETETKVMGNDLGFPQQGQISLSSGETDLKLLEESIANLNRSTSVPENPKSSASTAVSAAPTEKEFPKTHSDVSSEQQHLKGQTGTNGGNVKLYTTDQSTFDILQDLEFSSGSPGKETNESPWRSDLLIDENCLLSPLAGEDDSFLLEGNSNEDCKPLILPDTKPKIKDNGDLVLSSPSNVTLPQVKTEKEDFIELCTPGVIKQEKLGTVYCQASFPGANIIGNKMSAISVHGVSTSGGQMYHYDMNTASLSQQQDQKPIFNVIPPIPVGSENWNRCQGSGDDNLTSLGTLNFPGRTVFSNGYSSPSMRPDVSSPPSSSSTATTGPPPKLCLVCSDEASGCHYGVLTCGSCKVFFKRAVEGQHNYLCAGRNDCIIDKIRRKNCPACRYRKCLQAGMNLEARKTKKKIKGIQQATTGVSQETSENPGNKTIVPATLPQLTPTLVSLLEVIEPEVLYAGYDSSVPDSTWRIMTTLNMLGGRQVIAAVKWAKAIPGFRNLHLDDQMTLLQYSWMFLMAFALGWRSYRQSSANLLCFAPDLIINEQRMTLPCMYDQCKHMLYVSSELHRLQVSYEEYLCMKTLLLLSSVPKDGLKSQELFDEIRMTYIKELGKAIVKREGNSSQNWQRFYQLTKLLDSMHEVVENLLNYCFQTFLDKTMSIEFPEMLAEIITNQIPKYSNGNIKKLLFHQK

CCCN(CCCl)c1c([N+](=O)[O-])cc(C(F)(F)F)cc1[N+](=O)[O-]
not listed: [17] | [18] | [19] | [20]
inactive: all other assays above

C[N+](C)(C)CCCl
not listed: [5] | [15] | [19] | [20]
inactive: all other assays above

CC(C)(Cl)[N+](=O)[O-]
not listed: [5] | [8] | [18] | [20]
inactive: all other assays above

COC(=O)c1cncn1C(C)c1ccccc1 (centres undefined)
not listed: [5] | [15] | [18] | [19] | [20]
inactive: all other assays above

O=C1C(Cl)C(CCl)CN1c1cccc(C(F)(F)F)c1 (centres undefined)
not listed: [13] | [15] | [17] | [19] | [20]
inactive: all other assays above

CC(=O)CCC(C)=O
not listed: [5] | [13] | [18] | [20]
inactive: all other assays above

N#C/C(N)=C(/N)C#N
not listed: [2] | [19] | [20]
inactive: all other assays above

CC(Cl)Cl
not listed: [2] | [3] | [5] | [19]
inactive: all other assays above

N#CCc1ccccc1
not listed: [2] | [18] | [19]
inactive: all other assays above

From PubChem BioAssay (Tox21)
